# From article PMC5540273 (PLoS ONE, 2017)
# Like-named read-outs stand apart in the source and are kept apart here.
# Legend:
# ZAK = settings: concentration: 1 μM, replicates: in singlicate; n = 1
# ZAP70 = settings: concentration: 1 μM, replicates: in singlicate; n = 1
# p38-alpha = test system: T1, p38-alpha; settings: n = 1
# T1 construct: gene MAPK14
# p38-beta = test system: T2, p38-beta; settings: concentration: 1 μM, replicates: in singlicate; n = 1
# T2 construct: gene MAPK11
# p38-delta = settings: concentration: 1 μM, replicates: in singlicate; n = 1
# p38-gamma = test system: T3, p38-gamma; settings: concentration: 1 μM, replicates: in singlicate; n = 1
# T3 construct: gene MAPK12
# [1] = concentration: 1 μM, replicates: in singlicate
# 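Also: KINOMEscan kinase panel screen.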
Compound,%Inh (ZAK),%Inh (ZAP70),%Inh (p38-alpha; [1]),%Inh (p38-beta),%Inh (p38-delta),%Inh (p38-gamma),%Inh (p38-alpha; 1 µM)
CC(C)(C)c1ccc2nccc(Nc3cccc(O)c3)c2c1 [GW856795],0%,42%,0%,0%,12%,18%,–
Cl.Cl.NCC(NC(=O)c1cc(-c2ccccc2)c(-c2ccnc3[nH]ccc23)s1)c1ccccc1 (stereo not drawn) [GSK1321561],46%,0%,0%,0%,47%,0%,–
Cl.Cl.NCC(C(=O)Nc1cc(Br)c(-c2ccnc3[nH]ccc23)s1)c1ccccc1 (stereo not drawn) [GSK1269851],0%,0%,0%,40%,17%,0%,–
FC(F)(F)c1ccc(/C=C/c2cncnc2Nc2ccc3[nH]c(Cc4ccccc4)nc3c2)cc1 [GW709199],0%,9%,0%,3%,0%,35%,–
Cn1cc(-c2ccc3c(c2)CCN3C(=O)Cc2cccc(F)c2)c2c(N)ncnc21 [GSK2603358],0%,55%,0%,0%,52%,19%,–
O=C(Nc1cccc(-c2nn3ccccc3c2-c2ccnc(Nc3cccc(F)c3)n2)c1)c1c(F)ccc(F)c1Cl [GSK357952],85%,0%,0%,26%,36%,0%,–
O=C(Nc1cccc(Oc2ccc3nc(NC(=O)C4CC4)cn3n2)c1)c1ccccc1C(F)(F)F,25%,0%,9%,15%,17%,42%,–
COc1cc(Nc2nccc(N3CCC(NC(=O)c4cc5ccccc5s4)C3)n2)cc(OC)c1OC (stereo not drawn) [GSK1379760],0%,0%,3%,2%,15%,26%,–
COc1cccc(C(=O)Nc2cccc(Oc3ccc4nc(NC(=O)C5CC5)cn4n3)c2)c1,62%,0%,15%,16%,32%,39%,–
COc1ccc(Nc2nccc(NCCNC(=O)c3cc4ccccc4s3)n2)cc1 [GSK1379896],0%,0%,13%,0%,11%,5%,–
Cl.c1ccc(-c2ccc3c(Nc4ccc5[nH]ncc5c4)ccnc3c2)nc1 [GW440137],71%,24%,8%,0%,38%,14%,–
Nc1ncc(-c2ccc3nccc(-c4ccncc4)c3c2)cc1S(=O)(=O)N1CCOCC1 [GSK1627798],0%,0%,0%,0%,0%,0%,–
c1ccc(-c2cnc3nccnn23)cc1 [AH20685],0%,0%,0%,0%,20%,0%,–
O=C(Nc1n[nH]c2cc(-c3ccoc3)ccc12)C1CC1 [SB-738481],15%,0%,0%,0%,0%,1%,–
COc1cccc(C2=C(Nc3ccc(Cl)c(C(=O)O)c3)C(=O)NC2=O)c1 [SB-390769],0%,5%,12%,0%,45%,100%,–
CC(=O)N1CCN(c2ccc(Nc3nccc(-c4sc(C(C)C)nc4-c4cccc(NS(=O)(=O)c5cccc(Cl)c5)c4)n3)cn2)CC1 [GSK1660437],96.7%,0%,32%,0%,0%,11%,–
Fc1ccc(-c2ncn(C3CCNCC3)c2-c2ccnc(Oc3ccc(-c4ccccc4)cc3)n2)cc1 [SB-245391],17%,24%,–,60%,0%,26%,96%
COC(=O)Nc1nc2cc(Oc3ccc(NC(=O)Nc4cc(C(F)(F)F)ccc4F)cn3)ccc2[nH]1.Cl.Cl [GW681170],92%,0%,70%,34%,75%,42%,–
CCn1c(-c2nonc2N)nc2c(C#CC(C)(C)O)ncc(OCCCCN)c21.O=C(O)C(F)(F)F.O=C(O)C(F)(F)F [GSK507274],36%,0%,0%,0%,27%,0%,–

Compound,%Inh (ZAK),%Inh (ZAP70),%Inh (p38-alpha; [1]),%Inh (p38-beta),%Inh (p38-delta),%Inh (p38-gamma),%Inh (p38-alpha; 1 µM)
COc1ccc(-c2coc3ccc(-c4nnc(SCc5ccc(OC)c(C(F)(F)F)c5)o4)cc23)cc1,0%,0%,0%,6%,6%,16%,–
O=c1[nH]cc(-c2ccc(N3CCOCC3)cc2)c2sc(-c3cn[nH]c3)cc12 [GSK2276055],69%,0%,8%,0%,41%,36%,–
CN1CCN(Cc2cccc(-c3ccc4c(Nc5ccc(Oc6ccccc6)cc5)ccnc4c3)c2)CC1 [GW578342],79%,14%,23%,0%,37%,2%,–
Cc1ccc(S(=O)(=O)Nc2ccc(Nc3nccc(Nc4cccc5[nH]ncc45)n3)cc2)cc1 [GSK581271],13%,0%,0%,0%,46%,0%,–
CN(C)Cc1ccc(-c2ccc3c(Nc4ccc(Oc5ccccn5)cc4)ccnc3c2)o1 [GW567148],65%,0%,0%,0%,38%,0%,–
CNC(=O)c1ccccc1Nc1nc(Nc2ccc(N3CCOCC3)cc2)ncc1Cl.Cl [GSK1576028],13%,6%,8%,2%,0%,13%,–
Cc1ccc(F)c(C(=O)Nc2cccc(-c3nn4ccccc4c3-c3ccnc(Nc4cccc(F)c4)n3)c2)c1F [GSK361061],89%,0%,29%,76%,0%,12%,–
CN(c1ccc(NC(=O)Nc2cc(C(F)(F)F)ccc2F)cc1)c1ccnc(Nc2ccc(S(N)(=O)=O)cc2)n1 [GW809893],94.8%,27%,9%,88%,91.7%,85%,–
COc1cc(Nc2nccc(-c3c(-c4cccc(NC(=O)c5c(F)cccc5F)c4)nn4ncccc34)n2)cc(OC)c1OC [GSK327238],97.2%,0%,99.9%,100%,52%,21%,–
COc1cccc(NC(=O)NC2CCN(c3ccnc(Nc4cc(OC)c(OC)c(OC)c4)n3)C2)c1 (stereo not drawn) [GSK1379763],0%,0%,24%,0%,8%,4%,–
CC(C)c1nc(-c2cccc(NS(=O)(=O)c3c(F)cccc3F)c2F)c(-c2ccnc(Nc3ccc(N4CCOCC4)nc3)n2)s1 [GSK2008607],99.1%,0%,81%,51%,0%,0%,–
Nc1n[nH]c2cnc(-c3ccccc3)cc12 [SB-642124],16%,0%,0%,0%,28%,0%,–
COc1cc2c(cc1OCCN1CCNCC1)ncc1c3ccc(C#N)cc3[nH]c21,8%,28%,9%,3%,0%,30%,–
CN1CCN(CCCNc2nccc(-c3c(-c4ccc(F)cc4)nn4cc(C(F)(F)F)ccc34)n2)CC1 [GW621581],17%,0%,99.8%,39%,12%,18%,–
O=C(Nc1cccc(-c2nn3ncccc3c2-c2ccnc(Nc3ccccc3)n2)c1)c1c(F)cccc1F [GSK198271],96.6%,0%,99.3%,99.2%,77%,0%,–
Nc1ncc(-c2cccnc2)c2scc(-c3ccc4c(c3)CCN4C(=O)Cc3ccccc3)c12 [GSK683281],9%,0%,4%,0%,71%,0%,–
O=C(Nc1ccccc1F)NC1CCN(c2ccnc(Nc3ccc(F)cc3)n2)CC1 [GSK1379800],30%,47%,32%,0%,45%,0%,–
COCCOCCOc1cc2ncc3c4ccc(C#N)cc4[nH]c3c2cc1OC,33%,0%,1%,0%,0%,23%,–
